TRHR PAM: TRH receptor (human) allosteric enhancement. enhancement, % at 2 µM. AID 493056. 0.66% of 360,000 active. TRHR cells, fluo-8 calcium fluorescence, EC20 TRH enhancement; in the data active means enhancement above about 30%
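TRHR-expressing cells loaded with fluo-8 calcium dye were read kinetically (ex 480/em 530) during compound addition, then stimulated with an EC20 of TRH (10 nM final). Enhancement of the Gq-mediated intracellular calcium response was scored.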
D1 potentiator: potentiators of human D1 dopamine receptor; P21728; HEK293 TREx D1 cells, calcium flux, dopamine EC20 potentiation; potentiation, % at 10 µM; 0.036% of 360,000 active; in the data active means potentiation above about 30%
Target sequence (P21728 whole entry, looked up): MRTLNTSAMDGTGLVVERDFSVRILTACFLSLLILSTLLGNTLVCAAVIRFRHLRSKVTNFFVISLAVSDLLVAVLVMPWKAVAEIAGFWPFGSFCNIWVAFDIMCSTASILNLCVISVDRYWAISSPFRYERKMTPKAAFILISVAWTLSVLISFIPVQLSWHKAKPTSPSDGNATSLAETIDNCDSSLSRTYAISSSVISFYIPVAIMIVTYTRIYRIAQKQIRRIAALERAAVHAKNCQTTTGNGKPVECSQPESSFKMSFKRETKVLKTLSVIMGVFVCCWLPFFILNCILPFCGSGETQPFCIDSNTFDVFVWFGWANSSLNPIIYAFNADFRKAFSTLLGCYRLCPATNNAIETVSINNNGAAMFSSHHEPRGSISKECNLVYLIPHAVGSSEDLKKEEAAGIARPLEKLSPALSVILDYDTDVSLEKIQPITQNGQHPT
D1 antagonist: human D1 dopamine receptor antagonism; HEK293 TREx D1 cells, calcium flux, dopamine EC80; stronger effect = lower value; activity change, negative = inhibition, % at 10 µM; 3.2% of 360,000 active; P21728; in the data active means activity change below about -30%
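Tetracycline-induced HEK293 T-REx cells with force-coupled D1 receptor were loaded with a no-wash calcium dye. Compound was added after a 10 s baseline and read kinetically for 180 s; EC80 dopamine was then added and calcium flux followed another 180 s.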
TRHR agonist: activates the human TRH receptor | P34981 | TRHR cells, calcium flux fluo-8, FDSS agonist mode | activation, % at 2 µM | 0.18% of 360,000 active | AID 493084
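TRHR-expressing cells loaded with fluo-8 calcium dye; 23 nL library compound pin-transferred, kinetic FDSS fluorescence (Ex 480/Em 530) recorded about 180 s for agonist-induced calcium release, before a 10 nM TRH EC20 addition for potentiator mode.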
D1 ag: human D1 receptor agonism; 1% of 360,000 active; activation, % at 2 µM; HEK293 T-REx D1 cells, calcium flux, agonist mode; AID 504660
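Agonism was scored from calcium flux recorded over 180 s (1 read/s) after pintool compound addition, following a 10-cycle baseline. Cells were inducible force-coupled HEK293 TREx D1, plated overnight at 30 C and loaded with no-wash calcium dye.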
Large screens that a line does not name were inactive. Hits are enriched below; roughly 4.6% of the tested compounds scored in any of these assays. Unless noted, no stated cut-off is given here; in the data, active means activation above about 30%; inactive means the rest.

O=C(N/N=C/c1sc(=O)n(Cc2ccc(Br)cc2)c1Cl)c1ccco1	D1 antagonist -49
FC(F)(F)c1cnc(Oc2cccc3ccccc23)c(Cl)c1	none
CCCCNc1nc2c(S(=O)(=O)c3ccc(C)c(C)c3)nnn2c2ccsc12	D1 antagonist -77
CCN(CC)C(=O)/C(=C\c1ccc2c(c1)OCO2)NC(=O)c1ccc(Br)cc1	D1 antagonist -30.0
Cc1ccc2sc(N(CCCN(C)C)C(=O)c3ccco3)nc2c1C	none
O=C1/C(=C/c2ccc(N3CCCC3)cc2)NC(=S)N1C1CC1	TRHR agonist 91, D1 ag 205
Cc1ccc(NC(=O)COC(=O)CCC(=O)c2cccs2)cc1S(=O)(=O)N1CCOCC1	none
COC(=O)C(/C=N/OCc1ccc([N+](=O)[O-])cc1)NC(=O)c1ccccc1 (stereo not given)	D1 ag 30
Cc1ncc(CN2CCCCC2C(=O)Nc2ccc(Oc3ccccc3)nc2)cn1 (stereo not given)	none
CC(=O)c1cc(Cl)ccc1OCC(=O)NC1CCCC1	none
Cc1c(C(=O)NC2CCCc3ccccc32)cccc1[N+](=O)[O-] (stereo not given)	none
CC(C)c1ccc(NC(=O)CCCN2C(=S)NC(C)(C)CC2C)cc1 (stereo not given)	D1 antagonist -33
Cc1ccc(OCCC(=O)OCC(=O)Nc2ccc3c(c2)OCCO3)cc1	none
CCN1C(=O)c2ccccc2Sc2ccc(NC(=O)c3ccc(C)c(F)c3)cc21	D1 antagonist -72
CC(=O)N1CCN(C(=O)c2cccc(S(=O)(=O)N3CCN(c4ccc(F)cc4)CC3)c2)CC1	D1 ag 53
Cc1ccc(C)c(Cn2cnc3c(cnn3C(C)(C)C)c2=O)c1	D1 ag 40.8
O=C(c1ccc(CS(=O)Cc2ccccc2Cl)o1)N1CCN(c2cccc(Cl)c2)CC1 (stereo not given)	D1 antagonist -45
CC(C)CN1C(=O)NC2(CCCc3ccccc32)C1=O (stereo not given)	D1 antagonist -80
CCOC(=O)C1=NN(C(=O)c2ccc(OC)cc2)C(O)(c2ccc(Cl)cc2)C1 (stereo not given)	D1 ag 128
COc1cccc(N2CCN(Cc3nc4ccccc4c(=O)[nH]3)CC2)c1	D1 antagonist -62
CC1=C(C)CC(C(=O)NCc2ccccn2)C(C(=O)O)C1 (stereo not given)	D1 antagonist -91
COc1cccc(-c2c(C(=O)N/N=C(\C)c3ccco3)nnn2-c2nonc2N)c1	D1 ag 47
CC1=C(C(=O)NCc2ccccc2)C(c2cc(Br)cc(Br)c2OC(C)C)NC(=O)N1 (stereo not given)	none
Cc1ccc(NC(=O)NCCN2CCCCC2)cc1	none
Nn1c(SCc2cccc(F)c2)nnc1-c1cccnc1	D1 antagonist -31.4
COc1ccccc1OCC(=O)/C=C1/N(C)c2ccccc2C1(C)C	D1 antagonist -49, D1 ag 32
O=C(COC(=O)C1(c2ccccc2F)CCCC1)Nc1ncc(C(F)(F)F)cc1Cl	D1 antagonist -35.5
O=C(c1cccc(NS(=O)(=O)c2ccc(F)cc2)c1)N1CCN(c2ccccc2)CC1	D1 antagonist -42
CC(=O)Nc1ccc(CN(C)CC2CCCN(CCc3cccc(C(F)(F)F)c3)C2)cc1 (stereo not given)	none
COc1cc([N+](=O)[O-])c2ncccc2c1	none
CS(=O)(=O)c1sc(C#N)c2c1C(=O)CC(c1ccccc1)C2 (stereo not given)	D1 antagonist -71.7
CC1CCN(S(=O)(=O)c2cnc[nH]2)CC1	none
O=C(CCCN1C(=O)CCC1=O)Nc1ccc(Br)cc1F	D1 antagonist -32
CN(Cc1ccon1)C(=O)CC1C(=O)NCCN1Cc1ccccc1C(F)(F)F (stereo not given)	none
O=C(Oc1ccc(Cl)cc1)N1CCOCC1	none
O=C(Nc1cccc([N+](=O)[O-])c1)c1[nH]ncc1Cl	none
N#Cc1c(-c2ccccc2)cc(C2CC2)nc1N	D1 ag 31
CSC1=C(C#N)C(c2ccccc2)C(C(C)=O)=C(C)N1 (stereo not given)	none
Cc1ccc2cccc(OCCOCCOc3ccccc3Br)c2n1	none
Cc1cc2c(s1)c1cnn(Cc3ccc(Br)cc3F)c(=O)c1n2C	none
CCC1CN(C(=O)N2CCC(C(=O)NCc3cccc(C)c3)CC2)c2ccccc2O1 (stereo not given)	D1 antagonist -32
CCOc1cccc(C(=O)NC(c2ccccc2)C(C)C)c1 (stereo not given)	none
O=S(=O)(c1ccc(Cl)cc1)N1CCCCCC1	none
CC(Oc1cccc(Cl)c1)C(=O)N(C)CC(=O)Nc1ccc(N2CCOCC2)cc1 (stereo not given)	none
CCC1CN(C(=O)N2CCC(C(=O)NCCN(C)C)CC2)c2ccccc2O1 (stereo not given)	none
O=C1CC(c2ccsc2)c2ccc3ccccc3c2N1 (stereo not given)	TRHR PAM 36.7
COC(=O)c1c(C)[nH]c(C(=O)C(C)OC(=O)C2CC(=O)N(c3ccc(C)cc3)C2)c1C (stereo not given)	none (no result: D1 potentiator)
Cc1ccc(Cl)cc1NC(=O)c1cc2ccccc2cc1O	D1 antagonist -45.4
O=C(Cc1c(F)cccc1Cl)NCc1cccnc1	none
CCOc1ccc(C2=NNC(c3cccs3)=Nc3ccc(OC)cc32)cc1	D1 antagonist -38
COC(=O)c1ccc(NC(=O)CSc2ccc(-c3sc(-c4ccccc4)nc3C)nn2)cc1	D1 antagonist -46.3
Cc1ccccc1C1CC(c2ccccc2)Nc2ncnn21 (stereo not given)	none (no result: D1 potentiator)
CCN(CC)c1ccc2cc(-c3nc4ccccc4[nH]3)c(=O)oc2c1	D1 antagonist -77, TRHR agonist 207, D1 ag 547
CC(C)n1c(-c2ccc(N(C)C)cc2)nc2ccccc21	D1 antagonist -42.6
CSc1sc2ccccc2[n+]1CCCS(=O)(=O)[O-]	none
Cc1cccc(OCCCCCn2ccnc2)c1C	D1 ag 46
COc1cc(NC(=O)c2cc3ccccc3cc2O)c(OC)cc1Cl	D1 antagonist -57.5
O=C(Cc1ccc([N+](=O)[O-])cc1)N1CCN(c2ccc([N+](=O)[O-])cc2)CC1	none
O=C(CCS(=O)(=O)c1cc(Br)cc2c1N(C(=O)C1CC1)CC2)NCc1ccc(Cl)cc1	none
Cc1ccc(-c2ccc(C(=O)NCc3ccc(Cl)cc3)o2)c2ccccc12	none
CCOc1ccc(NS(=O)(=O)c2ccc(C(=O)NCC3(N4CCCCC4)CCCCC3)cc2)cc1	D1 ag 31
CC1CN(S(=O)(=O)c2ccc(C(=O)Nc3nnc(-c4ccc5c(c4)CCCC5)o3)cc2)CC(C)O1 (stereo not given)	none
COc1cc(OC)cc(C(=O)N[C@H](C(=O)Nc2ccc3c(c2)OCO3)C(C)C)c1	D1 antagonist -33
COc1ccc(CC(=O)Nc2cc(S(=O)(=O)N3CCCCC3)ccc2C)cc1	none
Cc1cccc2cc(CN(CCN3CCOCC3)C(=O)NCc3ccccc3)c(=O)[nH]c12	none
O=[S+]([O-])(c1ccc2c(c1)OCCO2)N1CCN([S+](=O)([O-])c2c(F)cc(O)cc2F)CC1	none
Cc1noc(C(=O)N2CCN(c3ccc(F)cc3)CC2)c1Cl	D1 antagonist -69
OC1CCN(Cc2cn(Cc3ccccc3)nc2-c2cc3ccccc3o2)CC1	D1 antagonist -31
